# From the OligoGym collection
# Target: ACYP1
# Test: pooled miR-30 sensor sort-seq; sequence = guide strand
# Settings: shRNA
# Also: reference of the scale not given here.
row,Sequence,sensor-assay potency score (higher = more potent)
1,TTGTGTACAGTGGTAATCCTTC,-0.227
2,TCATTGTTGAAGTTTGCTTTGT,-0.429
3,TTTTCATTGTTGAAGTTTGCTT,-0.234
4,TGTGTGATTTAGGACTTCCTCT,-0.445
5,TTCCTGCATATGACGCACCTTG,-0.872
6,TTAGATTTGTGTACAGTGGTAA,0.61
7,TTTCATTGTTGAAGTTTGCTTT,0.5
8,TTCATAATCCACTGATATCAGG,-1.09
9,TTGTCGATGTGTGATTTAGGAC,-0.517
10,TTTGCTTTGTCGATGTGTGATT,-0.219
11,TAACTTATTGACTAATGCTAAT,-1.36
12,TCGATGTGTGATTTAGGACTTC,-0.511
13,TAGGACTTCCTCTTGTTTCAAG,-0.653
14,AAAAATTTCATAATCCACTGAT,0.598
15,TGTCCTTGCACTGTGCCCCGGT,0.12

# Target: ACYP2
# Test: as above
# Settings: shRNA
row,Sequence,sensor-assay potency score (higher = more potent)
1,TTTTCATTAGAAAAGTTTGTGC,-0.116
2,TTTTCCTAGCTTCATCTTCTGT,-0.817
3,TCATTAGAAAAGTTTGTGCGGT,-0.214
4,TCTGTATACATTCTGAAGCAAA,-1.22
5,TATTCTAGTATACATAGTCTTA,-0.674
6,TTGCTTGTTGAAAACATAGTTG,-0.594
7,TTTGCTGGTATTCTTCACCCAG,-0.785
8,TTCCTAGCTTCATCTTCTGTAT,-0.685
9,TATTTTCCTAGCTTCATCTTCT,1.16
10,TTCATCTTCTGTATACATTCTG,0.635
11,TTGAGTAAAATTATTTCAGTGT,0.361
12,TAGTAGCACGTACAGTCGCTTA,-1.19
13,TTCATTAGAAAAGTTTGTGCGG,0.328
14,TGGAATTGACTTTGTCTTCTGG,-0.0277
15,TAGTCTTAAGAACATACAGTAT,-1.07
16,TTTCCTAGCTTCATCTTCTGTA,0.952
17,TTTAGTAGCACGTACAGTCGCT,0.0895
18,TATTCAAGCTTAGAGATGGTTT,-0.574
19,TTGCTGGTATTCTTCACCCAGC,-1.24
20,ATCTTCTGTATACATTCTGAAG,-1.49
21,TACTCTGCTACTATTATTCTAG,-0.38
22,TTCTAGTATACATAGTCTTAAG,-1.46
23,TTGACTTTGTCTTCTGGCCCCT,0.0313
24,TTAGTAGCACGTACAGTCGCTT,-0.537
